The assay is described as follows: Primary qHTS to identify inhibitors of SARS-CoV-2 cell entry (AID 1645846). Also: nearly all actives have a fitted effect of over 45% in size. The settings on record: activity change, negative = inhibition: at 57.1 µM (top of the series) unless noted. The procedure, abridged:
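Entry measured by luciferase signal 48 h after adding SARS-CoV-2-S pseudotyped MLV particles to HEK293-ACE2 cells preincubated 1 h with compounds. Normalisation: bald particles and spike particles.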
(In qHTS, concentration-response curves come from the screen itself.)

Among the data in PubChem BioAssay (NCATS) are activity change, negative = inhibition, Potency and outcome values, retold here.

Each structure is given as a SMILES string. “And” between values parts separate entries of the source, which are not always exact repeats. Equal entries are not always repeated. Results filed as inconclusive are left out. The source made the active and inactive calls. Calls follow the shape of the full dose curve.
Potency is read from the fitted curve at half-maximal effect.

`Cn1c(=O)c2[nH]cnc2n(C)c1=O`: the activity change, negative = inhibition was -18.5% and -12.1%. On to `c1ccc2sc(SSc3nc4ccccc4s3)nc2c1`, for which the Potency result was “inactive”. For the molecule `CCCCCCCCCCCCCCCC(=O)OCCC1CCN(CCCN2c3ccccc3Sc3ccc(S(=O)(=O)N(C)C)cc32)CC1`, the activity change, negative = inhibition is -4.81%. Regarding `CCOC(=O)c1ccc(OCCN2C[C@H](O)[C@@H](O)[C@H](O)[C@H]2CO)cc1`, the activity change, negative = inhibition was determined as 0.637%.

As to `CC(=O)N(CC(O)CO)c1c(I)c(C(=O)NCC(O)CO)c(I)c(C(=O)NCC(O)CO)c1I` (stereo not drawn), the Potency result was “inactive”. `CCOc1ccc(NS(=O)(=O)c2ccc(N)cc2)nn1`: the activity change, negative = inhibition was -12.4%.

For the molecule `O=C(O)c1ccccc1Nc1cccc(C(F)(F)F)c1`, the Potency entry is “inactive”. In the case of `Cc1ccc(C(C)C)cc2c(C)ccc1-2`, the Potency entry is “inactive”.

In the case of `CN1C(=O)OC(C)(C)C1=O`, the Potency entry was “inactive”.

For `CC(=O)Nc1c(I)c(NC(C)=O)c(I)c(C(=O)O)c1I`, the activity change, negative = inhibition was -1.67%. The same measure, in the same setting: next, `Cc1c(F)c(N2CCNC(C)C2)cc2c1c(=O)c(C(=O)O)cn2C1CC1` (stereo not drawn): -25.6%.

In the case of `NC(=O)c1ccc([N+](=O)[O-])cc1Cl`, the activity change, negative = inhibition is -5.3%. Consider `COc1cc(C)nc(-n2nc(C)cc2OC)n1`, for which the Potency result was “inactive”. With `CC(C)(Sc1cc(C(C)(C)C)c(O)c(C(C)(C)C)c1)Sc1cc(C(C)(C)C)c(O)c(C(C)(C)C)c1`, the Potency entry is “inactive”. Same read-out and setting: with `Oc1cccc(O)c1` the entry was “inactive”; with `NC(=O)c1cc[n+](CC2=C(C(=O)[O-])N3C(=O)[C@@H](NC(=O)Cc4cccs4)[C@H]3SC2)cc1`, “inactive”. `COc1cc(OC)c(C(=O)CCCN2CCCC2)c(OC)c1`: the activity change, negative = inhibition was -26.6%. For `C#CCC(Cc1cnc2nc(N)nc(N)c2n1)c1ccc(C(=O)N[C@@H](CCC(=O)O)C(=O)O)cc1` (stereo partly drawn), the activity change, negative = inhibition is -93.7%. Regarding `CC(C)=CCC1C(=O)N(c2ccccc2)N(c2ccccc2)C1=O`, the activity change, negative = inhibition was -3.84%.

For the molecule `NS(=O)(=O)c1cc2c(cc1C(F)(F)F)NC(Cc1ccccc1)NS2(=O)=O` (stereo not drawn), the Potency entry is “inactive”. The same measure, in the same setting: with `CC(=O)Nc1ccc(CC(=O)O)cc1` the entry was “inactive”; with `CC12CCC(CC1)C(C)(C)O2`, “inactive”; with `COc1cc2c(Nc3ccc(Br)cc3F)ncnc2cc1OCC1CCN(C)CC1`, “inactive”.

In the case of `CO/N=C(\C(=O)N[C@@H]1C(=O)N2C(C(=O)O)=C(C[N+]3(C)CCCC3)CS[C@H]12)c1csc(N)n1`, the activity change, negative = inhibition is -9.52%. As to `CN1CCN(CC(=O)N2c3ccccc3C(=O)Nc3cccnc32)CC1`, the outcome was “inactive [at 5.25 µM]”.

For `CC(C(=O)O)c1ccc2c(c1)[nH]c1ccc(Cl)cc12` (stereo not drawn), the Potency result is “inactive”.

`CCc1cccc(CC)c1NC(=O)CN(CC(=O)O)CC(=O)O`: the Potency entry was “inactive”. On to `Nc1nc2ccc(OC(F)(F)F)cc2s1`, for which the Potency entry is “inactive”. As for `CCN1C(=O)NC(c2ccccc2)C1=O` (stereo not drawn), the activity change, negative = inhibition was -1.94%. With `CO[C@@]1(NC(=O)Cc2cccs2)C(=O)N2C(C(=O)O)=C(COC(N)=O)CS[C@@H]21`, the Potency entry was “inactive”.

For the molecule `CN/C(=C\[N+](=O)[O-])NCCSCc1csc(CN(C)C)n1`, the Potency result is “inactive”. Consider `CC(=O)O[C@@H]1CC2C3CCc4cc(OC(=O)c5ccccc5)ccc4C3CCC2(C)[C@H]1OC(C)=O` (stereo partly drawn), for which the activity change, negative = inhibition came out at 4.28%. Take `Nc1nc(Cl)nc2c1ncn2[C@@H]1O[C@H](CO)[C@@H](O)[C@@H]1F`: the Potency was 22.4 µM (active).

Consider `C=CCN1CCc2nc(N)sc2CC1`, for which the Potency result was “inactive”. `CCCc1nc(C(C)(C)O)c(C(=O)OCc2oc(=O)oc2C)n1Cc1ccc(-c2ccccc2-c2nn[nH]n2)cc1`: the activity change, negative = inhibition is -0.861%. Turning to `c1ccc2c(CC3=NCCN3)cccc2c1`, the activity change, negative = inhibition came out at 0.334%. Regarding `COc1ccc(C2C(=O)c3ccccc3C2=O)cc1`, the Potency result is “inactive”. On the same count and under the same terms, with `O=C(c1ccccc1)c1ccccc1` the entry was “inactive”; with `Cc1cc(O)cc2c1O[C@](C)(CCC[C@H](C)CCC[C@H](C)CCCC(C)C)CC2`, “inactive”; with `COc1ccc(-c2cc(=O)c3c(O)cc(O[C@@H]4O[C@H](CO[C@@H]5O[C@@H](C)[C@H](O)[C@@H](O)[C@H]5O)[C@@H](O)[C@H](O)[C@H]4O)cc3o2)cc1O`, “inactive”.

Consider `CC(CCc1ccccc1)NCC(O)c1ccc(O)c(C(N)=O)c1` (stereo not drawn), for which the activity change, negative = inhibition is -28.2%. Take `NC1CCN(c2nc3c(cc2F)c(=O)c(C(=O)O)cn3-c2ccc(F)cc2F)C1` (stereo not drawn): the Potency entry is “inactive”. Same read-out and setting: with `CCO[C@H](Cc1ccc(OCCc2ccc(OS(C)(=O)=O)cc2)cc1)C(=O)O` the entry was “inactive”. On the same count and under the same terms, with `O=C(O)c1ccccc1S` the entry was “inactive”; with `Nc1ccc(C(=O)O)cc1`, “inactive”.

Regarding `CCCCC(CC)COC(=O)c1ccccc1O` (stereo not drawn), the Potency entry was “inactive”. Turning to `CC1CCN(CCCC(=O)c2ccc(F)cc2)CC1`, the activity change, negative = inhibition is -25%. For `Cc1ccc(C(C)C)c(O)c1`, the activity change, negative = inhibition was -6.21%. Regarding `CC(=O)O[C@]1(C(C)=O)CC[C@H]2[C@@H]3C[C@H](C)C4=CC(=O)CC[C@]4(C)[C@H]3CC[C@@]21C`, the activity change, negative = inhibition was -11.3%. For `O=C(Oc1ccccc1C(=O)O)c1ccccc1O`, the activity change, negative = inhibition is -27.2%. Same read-out and setting: next, `CCCCCCCCCCOc1cc2c(=O)c(C(=O)OCC)c[nH]c2cc1OCC`: -22.6% [at 5.25 µM]. Same read-out and setting: with `Cc1cc(O)c2c(O)c3c(O)cccc3cc2c1` the figure was -3.92%. Take `C#C[C@]1(O)CC[C@H]2[C@@H]3CCc4cc(OC5CCCC5)ccc4[C@H]3CC[C@@]21C`: the activity change, negative = inhibition was -15.1%. As for `C[C@]12CCC(=O)C=C1CC[C@H]1[C@@H]3CC[C@](O)(C(=O)CO)[C@@]3(C)C[C@H](O)[C@@]12F`, the activity change, negative = inhibition was -15.9%. Take `CC(=O)N(CC(O)CO)c1c(I)c(C(=O)NCCO)c(I)c(C(=O)NCC(O)CO)c1I` (stereo not drawn): the activity change, negative = inhibition is -15%. For the molecule `CC(C)NCC(O)c1ccc(NS(C)(=O)=O)cc1` (stereo not drawn), the activity change, negative = inhibition is -13.1% and -25%. Still for that read-out and setting: with `CCOc1cc(CC(=O)N[C@@H](CC(C)C)c2ccccc2N2CCCCC2)ccc1C(=O)O` the figure was -13.4%; with `O=S(=O)(O)c1ccc(O)cc1`, 2.14%; with `O=C(O)Cc1cccc(-c2cc(CCCCCCc3ccc(O[C@H]4O[C@H](CO)[C@@H](O)[C@H](O)[C@@H]4O)c(-c4cccc(CC(=O)O)c4)c3)ccc2O[C@H]2O[C@H](CO)[C@@H](O)[C@H](O)[C@@H]2O)c1`, -14.7% [at 0.702 µM]. For the molecule `COc1ccc(C2CNC(=O)C2)cc1OC1CCCC1` (stereo not drawn), the activity change, negative = inhibition is 4.15% and -11.8%. In the case of `CC(C)[C@H](N)C(=O)OCCOCn1cnc2c(=O)[nH]c(N)nc21`, the activity change, negative = inhibition was -28.1%. In the case of `C[C@@H](O)[C@H]1C(=O)N2C(C(=O)O)=C(SCCN=CN)C[C@H]12`, the Potency entry is “inactive”. As to `CCCCC(O)/C=C(C)/C=C/C=C/C(=O)N1CCCC1=O` (stereo not drawn), the activity change, negative = inhibition is -3.29%.
